Measurements reported in PubChem BioAssay AID1962 (The Scripps Research Institute Molecular Screening Center, 2009).
About 2,500 (0.83%) of roughly 300,000 compounds were called active. What follows is part of a selection rich in actives, with near analogues and random picks from the rest. A number with no mark means an inactive call.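 How the source made its calls: active means inhibition above the mean of all tested compounds plus 3 SD, set per screening campaign (cut at about 24% in these data); inactive means the rest.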

System: tRNA 2'-phosphotransferase TPT1 (Candida albicans SC5314)
Experiment: Candida albicans TPT1 enzyme inhibitors, primary screen, biochemical, fluorescence polarization (AID 1962);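 further: plate controls were DMSO alone for no effect and ferristatin control at 100 nM for full effect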
Settings: recombinant caTPT1, FP RNA substrate dephosphorylation; at 5 µM; hits give high values

For CCOc1ccc(OCc2ccc(C(=O)Nc3cccc(C)n3)o2)cc1, which inhibition is on record?
The inhibition was -2.96%.

For O=C1NCCn2nc3ccccc3c21, which inhibition is on record?
Its inhibition is -3.31%.

For O=C(/C(=C/c1cccc(Cl)c1)c1nc2ccccc2[nH]1)c1ccccc1, which inhibition is on record?
The inhibition was 6.55%.

Which inhibition does the source give for C=CCn1c(COc2ccc(F)cc2)nnc1SCC(=O)Nc1cccc(S(N)(=O)=O)c1 here?
The inhibition was -5.67%.

With CCOC(=O)/C(C#N)=C/c1ccc(N2CCCCC2)cc1 as the compound, how does the inhibition read?
Its inhibition is 116% (active).

Which inhibition does the source give for Fc1ccc(/C=N/Nc2nc(-c3cccnc3)nc3ccccc23)cc1 here?
The inhibition was 0.23%.

Which inhibition does the source give for CCOC(=O)/C(C#N)=C/c1ccc(N2CCN(Cc3ccccc3)CC2)cc1 here?
Its inhibition is 48% (active).

How did the inhibition turn out when CCOc1cc(/C=C(\C#N)c2nc(-c3cccs3)c(NC(C)=O)s2)ccc1O was run?
Its inhibition is 111% (active).

How did the inhibition turn out when Cc1c(C)n2c(SCC(=O)N3CCCC3)nnc2[nH]c1=O was run?
Its inhibition is 0.57%.

Which inhibition does the source give for CCOC(=O)Nc1ccc2c(c1)N(C(=O)CCCl)c1ccccc1[S@]2=O here?
The inhibition was 1.44%.

With CS(=O)(=O)c1ccc2c(c1)SC1=NC(=O)/C(=C/c3ccco3)C(=N)N12 as the compound, how does the inhibition read?
Its inhibition is 62.9% (active).

Which inhibition does the source give for CCn1cc(C(=O)NC2CCCCCC2)c(=O)c2cc(S(=O)(=O)N3CCCCC3)ccc21 here?
The inhibition was -2.73%.

How did the inhibition turn out when Cc1ccc2cc(/C=N/NC(=O)[C@@H]3CCCN3)c(Cl)nc2c1 was run?
Its inhibition is -2.39%.

With CCOc1ccc2c(=O)c(-c3ccc4c(c3)OCCCO4)c(C)oc2c1 as the compound, how does the inhibition read?
Its inhibition is 2.18%.

How did the inhibition turn out when O=C(CC1CCCCC1)NCc1ccccc1 was run?
The inhibition was -1.14%.

With Cc1c(CC(=O)NCCCCCC(=O)O)c(=O)oc2cc3occ(-c4ccccc4)c3cc12 as the compound, how does the inhibition read?
Its inhibition is -0.72%.

How did the inhibition turn out when COc1ccc(C(=O)CC(=O)c2ccc(C)cc2)c(O)c1 was run?
Its inhibition is -1.28%.

How did the inhibition turn out when CCC(c1nnnn1Cc1ccco1)N(Cc1cc2cc(OC)ccc2[nH]c1=O)C1CCCCC1 (configuration not stated) was run?
Its inhibition is 38.4% (active).

How did the inhibition turn out when COc1ccc(C(CCN(Cc2ccc(OC)c(OC)c2)C(=O)CCl)c2ccccc2)cc1 (configuration not stated) was run?
Its inhibition is 2.12%.

Which inhibition does the source give for CCOC(=O)N1CCN(C(=O)CSc2nc(=O)n3cccc(C)c3n2)CC1 here?
The inhibition was -1.52%.

For O=S(=O)(c1ccc(F)cc1)N1CCN(C(=S)NCc2ccco2)CC1, which inhibition is on record?
Its inhibition is 1.64%.

Which inhibition does the source give for Cc1cc(NC(=O)CCS(=O)(=O)c2ccc(F)cc2)no1 here?
The inhibition was -4.5%.

Which inhibition does the source give for Cc1cnc(C(=O)N2CCCC(C(=O)c3ccc(C(F)(F)F)cc3)C2)cn1 (configuration not stated) here?
The inhibition was -2.98%.

For O=C1Nc2cc(C(=O)N3CCN(c4ccc(F)cc4)CC3)ccc2NC1CSCc1cccc(F)c1 (configuration not stated), which inhibition is on record?
The inhibition was 134% (active).

COc1ccc(Nc2ccc([N+](=O)[O-])cn2)cn1 was tested. Which inhibition did it give?
The inhibition was -14.7%.

With Cc1cc(/C=C2/SC(=O)N(CC(=O)N3CCCC3)C2=O)c(C)n1C as the compound, how does the inhibition read?
The inhibition was -4.95%.

Which inhibition does the source give for COc1ccc(N2CC(C)Cn3c2nc2c3c(=O)n(Cc3ccccc3F)c(=O)n2C)c(OC)c1 (configuration not stated) here?
The inhibition was 1.36%.

N#CC1=C(N)Oc2c(ccc3cccnc23)C1c1ccncc1 (configuration not stated) was tested. Which inhibition did it give?
Its inhibition is 0.31%.

COc1ccc(CCNC(=S)N2CCN(S(=O)(=O)c3ccc(F)cc3)CC2)cc1 was tested. Which inhibition did it give?
The inhibition was -2.45%.

Which inhibition does the source give for COc1cc(/C=N\Nc2nc(-c3cccs3)c(NC(C)=O)s2)ccc1O here?
The inhibition was -0.53%.

Cn1cccc1/C=C1\SC(=O)N(CC(=O)Nc2ccc(F)cc2)C1=O was tested. Which inhibition did it give?
Its inhibition is 1.77%.

O=S(=O)(c1cccc(-c2nnc(SC(F)F)n2-c2ccccc2)c1)N1CCCCC1 was tested. Which inhibition did it give?
The inhibition was -5.49%.

COC(=O)C1(S(=O)(=O)C2(C(=O)OC)CCCC2)CCCC1 was tested. Which inhibition did it give?
The inhibition was -0.48%.

COc1ccc(NC(=O)c2sccc2SCC#N)cc1 was tested. Which inhibition did it give?
The inhibition was -1.53%.

Which inhibition does the source give for CCOC(=O)[C@H]1[C@H]2COc3ccc(OC)cc3[C@@H]2N2C(=O)c3ccc(F)cc3NC(=O)[C@@]12C here?
Its inhibition is 0.85%.

Which inhibition does the source give for O=C(N/N=C/c1ccccn1)c1cccnc1 here?
Its inhibition is -1.95%.

COc1cc(/C=C2/SC(=S)N(Cc3ccccc3)C2=O)cc(OC)c1O was tested. Which inhibition did it give?
Its inhibition is 89.8% (active).

With O=C(NC(Cc1ccc(O)cc1)C(=O)O)/C(=C/c1ccccc1)NC(=O)c1ccccc1 (configuration not stated) as the compound, how does the inhibition read?
Its inhibition is -2.71%.

COC(=O)c1c(C)oc(C)c1S(=O)(=O)Nc1ccc(C(C)C)cc1 was tested. Which inhibition did it give?
Its inhibition is -2.31%.

For Cc1cc(Br)ccc1SCC(=O)OCC(=O)NCc1ccc2c(c1)OCO2, which inhibition is on record?
Its inhibition is -0.18%.

For CCOC(=O)CNC(=O)/C(=C\c1ccc(F)cc1)NC(=O)c1ccccc1, which inhibition is on record?
Its inhibition is -8.38%.

Cc1nc2ccccc2nc(=O)c1NNc1ccc([N+](=O)[O-])cc1 was tested. Which inhibition did it give?
Its inhibition is 33% (active).

How did the inhibition turn out when Cc1cccn2c(=O)c(/C=C(\C#N)C(N)=O)c(N3CCCCCC3)nc12 was run?
The inhibition was -0.44%.

O=C(c1cc(C(=O)N2CCN(c3ccc(F)cc3)CC2)cc([N+](=O)[O-])c1)N1CCN(c2ccc(F)cc2)CC1 was tested. Which inhibition did it give?
The inhibition was -4.38%.

Which inhibition does the source give for CCc1cccc(C)c1N(C(=O)Cn1c(CO)nc2ccccc21)C(C)COC (configuration not stated) here?
Its inhibition is -1.41%.

Which inhibition does the source give for Cc1ccc(Sc2ccncc2S(N)(=O)=O)cc1 here?
Its inhibition is 0.2%.

For CC1=NN(c2ccccc2)C(=O)C1C(=O)c1ccc([N+](=O)[O-])cc1 (configuration not stated), which inhibition is on record?
The inhibition was 0.3%.

How did the inhibition turn out when COc1ccc(Br)cc1/C=N/n1c(C)nnc1C was run?
Its inhibition is -0.28%.

CN(C)C(=O)N=NC(=O)N(C)C was tested. Which inhibition did it give?
The inhibition was -3.37%.

CCOC(=O)c1cc(NC(=O)c2ccc(Cl)cc2)c(=O)oc1-c1ccccc1 was tested. Which inhibition did it give?
The inhibition was -4.37%.

How did the inhibition turn out when CCOc1ccc(-n2c(O)c(/C=N/Nc3nc(C)cc(C)n3)c3ccccc3c2=O)cc1 was run?
Its inhibition is -0.65%.

With Cc1nc2sc(C(=O)c3ccccc3)c(N)c2c2c1CCCC2 as the compound, how does the inhibition read?
The inhibition was -0.9%.

CCc1nn(CCCC(=O)NC(C)c2ccccc2)c(=O)c2cc3occc3n12 (configuration not stated) was tested. Which inhibition did it give?
Its inhibition is -2.3%.

How did the inhibition turn out when O=[N+]([O-])c1ccc(N2CCN(c3ccc(O)cc3)CC2)c(Cl)c1 was run?
Its inhibition is 1.48%.

Cc1ccc(Cc2nc(-c3cccc(C)c3)no2)cc1 was tested. Which inhibition did it give?
The inhibition was 1.83%.

Cc1ccc(CSCC2Nc3ccc(C(=O)N4CCN(c5ccc(F)cc5)CC4)cc3NC2=O)cc1 (configuration not stated) was tested. Which inhibition did it give?
The inhibition was 133% (active).

With COc1ccccc1-c1sc2ccccc2c1-c1ccc(C(C)=O)cc1 as the compound, how does the inhibition read?
The inhibition was -1.61%.

With CC(C)CCN1CCN=C1N(C)C as the compound, how does the inhibition read?
Its inhibition is 0.11%.

CN1/C(=c2/s/c(=C3/C(=O)N(c4ccccc4)NC3=Nc3ccccc3)n(C)c2=O)C(C)(C)c2ccccc21 was tested. Which inhibition did it give?
The inhibition was 128% (active).

With CC(CCN1CCN=C1N(C)C)c1ccccc1 (configuration not stated) as the compound, how does the inhibition read?
The inhibition was 1.38%.

Which inhibition does the source give for COc1ccc(/C=C(\C#N)c2c[nH]c3ccccc23)cc1 here?
The inhibition was 0.42%.

Which inhibition does the source give for CC(C)(Oc1ccc(C2CC2(Cl)Cl)cc1)C(=O)O (configuration not stated) here?
The inhibition was -2.25%.

Which inhibition does the source give for CC1=CC2=NC(=O)/C(=C/c3coc4ccccc4c3=O)C(=N)N2O1 here?
The inhibition was 34.6% (active).

COc1ccccc1C(=O)NNC(=O)CCN1C(=O)/C(=C\c2ccccc2)SC1=S was tested. Which inhibition did it give?
The inhibition was -5.63%.

With O=C(Nc1ccccc1Cl)/C(Cl)=C(\Cl)S(=O)c1ccccc1 (configuration not stated) as the compound, how does the inhibition read?
The inhibition was -2.57%.

For CC(=O)c1cnc(SCC(=O)O)nc1C, which inhibition is on record?
Its inhibition is -5.63%.

For NC(=O)c1cc2ccccc2o/c1=N/NC(=O)c1cccc(F)c1, which inhibition is on record?
The inhibition was -1.51%.

Which inhibition does the source give for COc1ccc(N2CCN(C(=O)/C(C#N)=C/c3ccccc3)CC2)cc1 here?
The inhibition was 19.5%.

With CCOC(=O)CC1C(=O)NCCN1c1nc2c(C)cccn2c(=O)c1/C=C1\SC(=S)N(C(C)CC)C1=O (configuration not stated) as the compound, how does the inhibition read?
Its inhibition is 145% (active).

How did the inhibition turn out when CCOC(=O)c1sc(=S)n2c1[nH]c(=O)c1ccc(C(=O)OC)cc12 was run?
The inhibition was -1.57%.

O=C(Cc1c[nH]c2ccccc12)OCCOC(=O)Cc1c[nH]c2ccccc12 was tested. Which inhibition did it give?
The inhibition was 0.4%.

Which inhibition does the source give for CC(=O)Nc1ccc(/C=C/C(=O)c2ccccc2)cc1 here?
The inhibition was 15.6%.

Fc1ccc2nc(Nc3nc4c(s3)CCCC4)sc2c1 was tested. Which inhibition did it give?
Its inhibition is 24.1% (active).

Which inhibition does the source give for COc1cccc(-n2c(N)cc(=O)nc2SCC(=O)Nc2cc(C)on2)c1 here?
The inhibition was -0.29%.

Cc1cc(C)nc(N/N=C/c2ccncc2)n1 was tested. Which inhibition did it give?
The inhibition was 3.38%.

COc1ccc(/C=C2\SC(=S)N(CCC(=O)Nc3cccc(C(=O)O)c3)C2=O)cc1OC was tested. Which inhibition did it give?
The inhibition was 1.59%.

With Cc1cccn2c(=O)c(/C=C3\SC(=S)N(CC(C)C)C3=O)c(NCCCOC(C)C)nc12 as the compound, how does the inhibition read?
The inhibition was 63.5% (active).

Which inhibition does the source give for Cc1cc(/C=C2/SC(=O)N(CC(=O)N3CCCC3)C2=O)ccc1N1CCOCC1 here?
Its inhibition is 38.1% (active).

CCOc1ccc(-n2cnnn2)cc1S(=O)(=O)N1CCC(C)CC1C (configuration not stated) was tested. Which inhibition did it give?
The inhibition was 3.77%.

Which inhibition does the source give for COc1ccc(S(=O)(=O)NCC2CCCN(C(=O)c3occc3C)C2)cc1 (configuration not stated) here?
The inhibition was -4.48%.

For O=C(Nc1ccc2c(c1)CCC2)c1ccc(Br)s1, which inhibition is on record?
The inhibition was -6.11%.

How did the inhibition turn out when Cc1ccccc1S(=O)(=O)N1[C@@H](c2cccc(Cl)c2)C(C(=O)O)=CC[C@H]1c1ccc(Cl)cc1 was run?
The inhibition was -1.82%.

With Cc1ccc(Cl)c(NC(=O)CN(C)CC(=O)Nc2ccc(F)c(F)c2F)c1Cl as the compound, how does the inhibition read?
The inhibition was 2.01%.

For Oc1ccc(/C=N/Nc2nc(-c3ccccc3F)nc3ccccc23)c(O)c1, which inhibition is on record?
The inhibition was 24.8% (active).

How did the inhibition turn out when COc1cc2c(cc1O)[C@H](Cc1ccc(Oc3cc(C[C@@H]4NCCc5cc(OC)c(O)cc54)ccc3O)cc1)NCC2 was run?
The inhibition was 30% (active).

Which inhibition does the source give for N#C/C(=C\c1ccc(-c2cccc([N+](=O)[O-])c2)o1)C(=O)NCCN1CCOCC1 here?
The inhibition was 0.6%.

How did the inhibition turn out when Cc1ccc(N2NC(=O)/C(=C/C=C/c3ccco3)C2=O)cc1C was run?
Its inhibition is 4.93%.

With Cc1cc(C)n(CCC(=O)N2CCN(S(=O)(=O)c3ccc(C)c(C)c3)CC2)n1 as the compound, how does the inhibition read?
The inhibition was -1.67%.

How did the inhibition turn out when CCOC(=O)[C@H]1[C@H]2COc3ccc(Cl)cc3[C@@H]2N2C(=O)c3cc(C)ccc3NC(=O)[C@@]12C was run?
The inhibition was 2.94%.

How did the inhibition turn out when CSC1=N/C(=C\C=C\c2cccs2)C(=O)S1 was run?
Its inhibition is 35.6% (active).

For COc1ccccc1/C=N/Nc1nc(C)c(C(C)=O)s1, which inhibition is on record?
Its inhibition is 28% (active).

With COc1cc(/C=N/Nc2nc3ccccc3s2)ccc1O as the compound, how does the inhibition read?
Its inhibition is -1.42%.
